Screening data from PubChem BioAssay.
An excerpt weighted towards active compounds, which were near 1.2% of everything screened.
ERK AVP inh – qHTS Assay for Inhibitors of the ERK Signaling Pathway using a Homogeneous Screening Assay. HEK293-V1b, vasopressin-stimulated pERK AlphaScreen. Potency, µM (titrated, usually from 57.5 µM), without a hit: at the highest dose activity, negative = inhibition, actives largely listed as inhibitors. 72,000 tested, 0.99% active. AID 995, 2007; also: potency is read from the fitted curve at half-maximal effect; % is scaled to controls: 0 for no effect and ±100 for the full control effect; nearly all actives have a fitted effect of over 55% in size
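V1b-HEK293 cells; cpd 30 min 37C; 25 nM vasopressin 5 min; lyse 10 min; AlphaScreen beads 5 hr RT. Normalized to DMSO basal and 25 nM vasopressin; AC50 by Hill fit.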
BRCT PPI red – qHTS Assay for Inhibitors of BRCT-Phosphoprotein Interaction (Red Fluorophore) | 75,000 tested, 0.03% active | Breast cancer type 1 susceptibility protein (Homo sapiens), P38398 | BRCT-phosphopeptide binding, red fluorescence polarization | Potency, µM (series often up to 76.9 µM), for inactives: at the highest dose activity change, negative = inhibition, actives largely listed as inhibitors; also: % is scaled to controls: 0 for no effect and ±100 for the full control effect
Target sequence (P38398 whole entry, looked up): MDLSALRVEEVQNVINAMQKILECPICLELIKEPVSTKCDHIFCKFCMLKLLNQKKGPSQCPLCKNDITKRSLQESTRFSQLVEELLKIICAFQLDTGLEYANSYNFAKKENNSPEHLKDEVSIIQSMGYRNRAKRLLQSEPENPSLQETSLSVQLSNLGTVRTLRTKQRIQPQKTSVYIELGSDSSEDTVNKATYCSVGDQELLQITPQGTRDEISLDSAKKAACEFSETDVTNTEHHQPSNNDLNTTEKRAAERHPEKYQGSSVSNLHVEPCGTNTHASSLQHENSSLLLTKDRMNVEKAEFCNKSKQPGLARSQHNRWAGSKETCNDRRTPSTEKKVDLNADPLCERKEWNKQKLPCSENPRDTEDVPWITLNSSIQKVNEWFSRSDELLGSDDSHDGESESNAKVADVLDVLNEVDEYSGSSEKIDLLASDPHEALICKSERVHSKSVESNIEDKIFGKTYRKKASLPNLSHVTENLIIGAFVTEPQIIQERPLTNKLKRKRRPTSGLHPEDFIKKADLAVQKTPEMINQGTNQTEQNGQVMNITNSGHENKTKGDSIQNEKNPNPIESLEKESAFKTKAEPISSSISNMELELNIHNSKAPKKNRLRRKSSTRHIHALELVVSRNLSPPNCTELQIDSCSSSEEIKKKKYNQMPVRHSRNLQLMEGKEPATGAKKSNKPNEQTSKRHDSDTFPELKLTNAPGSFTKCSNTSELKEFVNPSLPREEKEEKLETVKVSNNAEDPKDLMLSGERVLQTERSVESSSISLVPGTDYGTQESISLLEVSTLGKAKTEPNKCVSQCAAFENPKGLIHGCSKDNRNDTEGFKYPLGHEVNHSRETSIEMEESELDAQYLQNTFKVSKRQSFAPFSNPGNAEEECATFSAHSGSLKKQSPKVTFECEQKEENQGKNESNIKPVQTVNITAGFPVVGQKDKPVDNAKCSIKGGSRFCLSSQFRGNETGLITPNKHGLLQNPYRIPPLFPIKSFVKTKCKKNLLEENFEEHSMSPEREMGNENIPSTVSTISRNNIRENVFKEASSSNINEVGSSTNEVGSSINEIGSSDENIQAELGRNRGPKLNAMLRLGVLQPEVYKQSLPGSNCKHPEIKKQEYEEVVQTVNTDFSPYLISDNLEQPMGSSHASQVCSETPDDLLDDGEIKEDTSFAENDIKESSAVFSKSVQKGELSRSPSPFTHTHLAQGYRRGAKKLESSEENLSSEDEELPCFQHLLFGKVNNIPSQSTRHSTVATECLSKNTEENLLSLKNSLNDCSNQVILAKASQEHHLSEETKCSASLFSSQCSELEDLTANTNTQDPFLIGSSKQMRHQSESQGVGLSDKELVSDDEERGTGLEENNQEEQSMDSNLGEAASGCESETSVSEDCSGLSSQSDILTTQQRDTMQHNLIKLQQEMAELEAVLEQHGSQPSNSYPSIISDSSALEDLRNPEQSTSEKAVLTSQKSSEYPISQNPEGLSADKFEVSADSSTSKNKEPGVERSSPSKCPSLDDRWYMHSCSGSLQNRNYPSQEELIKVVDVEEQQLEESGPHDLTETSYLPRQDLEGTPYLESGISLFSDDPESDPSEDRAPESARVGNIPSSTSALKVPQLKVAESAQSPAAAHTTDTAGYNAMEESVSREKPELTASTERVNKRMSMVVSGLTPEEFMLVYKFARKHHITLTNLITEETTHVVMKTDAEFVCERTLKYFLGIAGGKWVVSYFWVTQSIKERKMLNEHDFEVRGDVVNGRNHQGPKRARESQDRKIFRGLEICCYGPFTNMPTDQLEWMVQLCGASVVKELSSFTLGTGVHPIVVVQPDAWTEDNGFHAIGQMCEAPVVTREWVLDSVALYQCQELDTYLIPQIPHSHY
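Rhodamine-labelled pBACH1 10-mer (100 nM) bound to BRCT domain (100 nM) at pH 7.3; compounds incubated 12 min room temperature, polarization read. Free peptide defines full inhibition; unlabelled decapeptide titrated as control.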
TsaE inh – qHTS Assay for Inhibitors of YjeE. tRNA threonylcarbamoyladenosine biosynthesis protein TsaE (Escherichia coli (strain …. purified YjeE enzyme, qHTS inhibition assay. Potency, µM. 71,000 tested, 0.05% active
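Purified YjeE (10 uM) with BODIPY Texas Red-labeled ADP probe (2 uM); compounds pin-transferred, 15 min at room temperature. Binding inhibition read as decreased fluorescence polarization; ADP titration as control.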
BRCT inh green – qHTS Assay for Inhibitors of BRCT-Phosphoprotein Interaction (Green Fluorophore); Breast cancer type 1 susceptibility protein (Homo sapiens), P38398; BRCA1 BRCT-phosphopeptide binding, green fluorescence polarization; Potency, µM (top dose mostly 76.9 µM), without a hit: at the top dose activity change, negative = inhibition, most hits filed as inhibitors; 75,000 tested, 0.05% active; AID 875, 2007;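 also: potency is read from the fitted curve at half-maximal effect; plate controls were peptide without protein for full effect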
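Compounds were incubated for 12 min at room temperature with a complex of 100 nM fluorescein-tagged pBACH1 decapeptide and 250 nM His-tagged BRCT protein. Buffer was phosphate pH 7.3 with EDTA, DTT and Tween 20. Disruption of binding lowers the polarization signal.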
Pol III holo inh – qHTS Assay for Inhibitors of DNA Polymerase III Holoenzyme System; reconstituted DNA polymerase III holoenzyme replication, biochemical; Potency, µM (top dose mostly 57.1 µM), without a hit: at the highest dose activity change, negative = inhibition; 71,000 tested, 0.25% active; also: potency is read from the fitted curve at half-maximal effect; % is scaled to controls: 0 for no effect and ±100 for the full control effect
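Reconstituted *E. coli* holoenzyme (0.35 nM Pol III, 1 nM beta, 154 nM SSB, 2 nM primase) was preincubated with compound for 15 min at RT. Synthesis on 1.4 nM ssM13Gori ran 35 min, then was stopped with PicoGreen/EDTA and read as dsDNA fluorescence.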
Numbers without * were called inactive; i = inactive; u = inconclusive; x = no result given; ! = a repeat was not active; [ ] = another dose, or the depositor's remark. Calls follow the shape of the dose curve; as a rule, active = well fitted curve in the direction sought with a large enough effect; inconclusive = small, poorly fitted or top-dose-only effect, or another doubt; inactive = no such curve, though single readings can be large; an effect the other way counts as inactive or inconclusive.

SMILES	ERK AVP inh	BRCT PPI red	TsaE inh	BRCT inh green	Pol III holo inh
CNc1nc(-c2ccc3c(c2)OCO3)nc2ccccc12	u	0.6%	i	2.8%	-1.7%
N#Cc1nc(Cc2ccccc2)oc1N1CCC(Cc2ccccc2)CC1	-24.8%	-0.3%	i	-0.4%	-2.6%
CN(C)c1ccc(-c2cncnc2NCc2ccccc2)cc1	25.1µM*	-0.5%	i	-1.7%	-1.5%
CCN(CC)c1ccc(NC(=O)c2ccc(Br)o2)c(C)c1	25.1µM*	0.0%	i	-0.5%	-1.9%
Cc1cnc(CNc2ncnc3ccc(-c4ccccc4Cl)cc23)cn1	20µM*	1.4%	i	1.7%	5.4%
O=C(Nc1nc(-c2ccco2)c(-c2ccco2)s1)C1CC(=O)N(c2ccc3c(c2)OCCO3)C1 (stereo unspecified)	u	u	i	u	10µM*
C=CCn1c(SCC(=O)N2CCOCC2)nc2scc(-c3ccco3)c2c1=O	31.6µM*	-4.8%	i	-2.3%	-5.6%
Cc1ccccc1NC(=O)c1nc[nH]c1C(=O)NCc1ccccc1	25.1µM*	0.1%	i	-1.3%	2.6%
N#Cc1nc(Cc2ccccc2)oc1N1CCN(c2ccccc2)CC1	25.1µM*	-0.2%	i	-2.8%	4.8%
c1ccc2c(NCCN3CCOCC3)nc(-c3ccc4c(c3)OCO4)nc2c1	u	-0.1%	i	-1.3%	-22.3%
C=C[C@@]1(C)CC(=O)[C@@]2(O)[C@@]3(C)[C@@H](O)CCC(C)(C)[C@@H]3[C@H](O)[C@H](OC(C)=O)[C@@]2(C)O1	1.26µM*	0.7%	i	-1.5%	-0.3%
Cc1cc(C(=O)NCc2ccccc2)no1	3.8%	0.4%	i	-0.4%	-3.1%
CN(C)c1ccc(-c2ccc3ncnc(NCc4ccccc4)c3c2)cc1	12.6µM*	-1.8%	i	-4.2%	-10.4%
COc1cccc(/C=N/NC(=O)c2cc(-c3ccc(C)cc3)n[nH]2)c1O	x	9.1%	x	19.5%	x
c1ccc(Nc2nc(-c3ccc4c(c3)OCO4)nc3ccccc23)cc1	15.8µM*	-0.4%	i	-0.1%	-3.7%
Cc1cnc(CNc2ncnc3ccc(-c4ccccc4C)cc23)cn1	-29.2%	-0.2%	i	0.1%	-2.7%
CCC#CCOCC(=O)Nc1ccccc1	16.3%	-0.4%	i	-0.9%	-10.1%
CN1CCN(C(=S)c2ccc(N(C)C)cc2)CC1	-9.6%	0.5%	i	1.1%	-1.9%
CCCn1c(C)nc2c(N(CCN(C)C)Cc3ccccc3)nc(C)nc21	u	-1.5%	i	0.1%	-4.1%
COc1cc2cc[n+]3cc4c(OC)c(OC)ccc4cc3c2cc1OC	3.2%	2.1%	x	-2.1%[3.08 µM]	x
CCN1C(=O)[C@H]2[C@H]3[C@H](O)[C@H](O)C/C(=N/NC(=O)OCc4ccccc4)[C@@H]3CC[C@@H]2C1=O	-7.6%[11.5 µM]	-0.9%[15.4 µM]	x	1.5%[15.4 µM]	x
COc1ccc(N2CC(C(=O)Nc3ccc4c(c3)OCO4)CC2=O)cc1 (stereo unspecified)	5.3%	1.0%	i	-5.9%	-4.5%
c1ccc(CNc2ncnc3ccccc23)cc1	25.1µM*	-0.1%	i	7.8%	u
COc1ccc(-c2cc(C(=O)N3CCN(c4ccccn4)CC3)c3ccccc3n2)cc1	10µM*	-1.9%	i	0.7%	-7.3%
OCc1cn(-c2ccccc2)nc1-c1ccc2c(c1)OCCO2	25.1µM*	0.4%	i	-0.2%	2.8%
SMILES	ERK AVP inh	BRCT PPI red	TsaE inh	BRCT inh green	Pol III holo inh
Cc1noc(C)c1C(=O)Nc1nc(C23CC4CC(CC(C4)C2)C3)cs1	20µM*	0.1%	i	1.1%	-28.5%
NC(=O)c1cc2ccc(O)cc2oc1=Nc1ccccc1	7.94µM*	1.3%	i	-0.6%	-4.9%
O=C1C=CC2=C3c4cc(O)c(O)cc4C[C@]3(O)COC2=C1	-4.4%	-10.0%	x	-0.6%[3.08 µM]	x
N#CCCCSc1nnc(-c2ccc(Cl)cc2)n1-c1ccccc1	-24.7%	-0.4%	i	1.6%	-2.1%
CSC1=C(C#N)C(c2cccc(Br)c2)CC(=O)N1 (stereo unspecified)	20µM*	-0.5%	i	-0.5%	1.0%
OCc1cc([C@@H](O)CNCCCCCCOCCCCc2ccccc2)ccc1O	u	-1.9%	i	-2.2%	-2.4%
C=CCNc1ncnc2ccccc12	-0.6%	-1.3%	i	-1.6%	-4.4%
CN(C)c1ccc(-c2nc(Nc3ccncc3)c3ccccc3n2)cc1	15.8µM*	0.6%	i	0.2%	-7.6%
O=C(N/N=C1/C[C@@H](O)[C@@H](O)[C@@H]2[C@@H]3C(=O)N(c4cccc(Oc5ccccc5)c4)C(=O)[C@H]3CC[C@@H]12)OCc1ccccc1	27.2%[11.5 µM]	2.8%[15.4 µM]	x	-3.6%[15.4 µM]	x
COc1ccc(-c2nn3c(-c4ccco4)nnc3s2)cc1OC	25.1µM*	-9.6%	i	7.2%	-9.3%
c1ccc(CNc2nc(-c3ccc4c(c3)OCO4)nc3ccccc23)cc1	20µM*	1.8%	i	-1.9%	1.5%
C=CCn1c(SCC(=O)N2CCOCC2)nc2sc3c(c2c1=O)CCCC3	u	-1.5%	i	2.7%	-5.6%
CN(C)c1ccc(-c2cncnc2NCc2cccs2)cc1	u	0.7%	i	-1.5%	-0.4%
CC(C)NC(=O)N1CCC2(CC1)CCN(S(=O)(=O)c1ccccc1)CC2	6.7%	-0.3%	i	-7.8%	-7.0%
COc1ccc(-c2nn(-c3ccccc3)cc2CO)cc1OC	-28.0%	3.0%	i	-0.7%	-1.9%[11.4 µM]
CCN(CC)c1ccc(C(=S)N2CCN(c3ccccc3)CC2)cc1	31.6µM*	0.0%	i	-2.2%	u
COc1cc(NCC[C@@H]2CCCCN2)c2ncccc2c1	2.2%[11.5 µM]	-1.8%[15.4 µM]	i	-0.2%[15.4 µM]	-15.0%[11.4 µM]
COc1cc2cc3c4cc(OC)c(OC)cc4cc[n+]3c(C)c2cc1OC	u	-0.9%	i	-1.1%[3.08 µM]	12.6µM*
CCN(CC)CCC[C@H](C)Nc1c2ccc(Cl)cc2nc2ccc(OC)cc12	33.2%[25.7 µM]	-1.2%[34.4 µM]	i	u	31.6µM*!
CCOc1ccc(-c2n[nH]c(C)c2Oc2ccc(OC)cc2)c(O)c1	39.8µM*	-2.6%	i	0.2%	-7.9%
COc1ccc(-c2nnc3sc(-c4ccco4)nn23)cc1OC	20.8%	1.5%	i	-2.2%	-2.3%
O=C(O)[C@@H]1CS[C@@]2(CCCN(Cc3ccccc3)C2)N1	9.1%[11.5 µM]	-1.2%[15.4 µM]	i	-0.8%[15.4 µM]	-7.1%[11.4 µM]
C=CCOC(=O)C(C(C)=O)C(NC(=O)OC)c1cccc(C)c1 (stereo unspecified)	1.7%[11.5 µM]	1.3%[15.4 µM]	x	-1.0%[15.4 µM]	x
CNc1ncnc2c1ncn2[C@@H]1O[C@@H](CO)[C@H](O)[C@@H]1O	29.2%	-1.8%	i	-1.3%	-3.7%
N#CCCCSc1nnc(CSc2nc3ccccc3s2)n1-c1ccccc1	25.1µM*	-1.4%	i	7.8%	1.4%
